Where “and” joins values, the source holds several entries; their conditions need not be identical. Equal values may be shown once. Results filed as inconclusive are left out. Some compounds were tested as several samples or in several runs, with calls that do not always agree. Calls of active or inactive are those of the source. Calls come from the whole dose curve; as a rule, active = well fitted curve in the direction sought with a large enough effect in the repeat runs; inconclusive = weak or mixed curves; inactive = no such curve, though single readings can be large; an effect the other way counts as inactive or inconclusive.

Consider 18 compounds from PubChem BioAssay (Tox21).

Test [1] can be described thus: A CellTox Green Cytotoxicity Assay to monitor cytotoxicity in HEK293 cells - 32 hour (AID 1224881). Note: nearly all actives have a fitted effect of over 40% in size. Note: potency is the fitted concentration of half-maximal effect. A digest of the protocol:
(§1)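 HEK293 cells premixed with CellTox Green dye were seeded at 600 cells/well and left 5 h at 37 C/5% CO2 before pin transfer of 23 nL compound in DMSO. Fluorescence from dye bound to dead-cell DNA was read during 40 h treatment.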

A short description of test [2]: A CellTox Green Cytotoxicity Assay to monitor cytotoxicity in HepG2 cells - 0 hour (AID 1224882). Note: nearly all actives have a fitted effect of over 35% in size. The method, boiled down: (§2)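 HepG2 cells were seeded together with the CellTox Green dye at 600 cells/well, left 5 h at 37 C/5% CO2, then given compounds in DMSO. Fluorescence from dye bound to dead-cell DNA was read repeatedly over 40 h of treatment at 37 C.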
The nature of test [3]: A CellTox Green Cytotoxicity Assay to monitor cytotoxicity in HepG2 cells - 32 hour (AID 1224883). Note: nearly all actives have a fitted effect of over 50% in size. Note: potency is the fitted concentration of half-maximal effect. The method, boiled down: as §2
The nature of test [4]: A CellTox Green Cytotoxicity Assay to monitor cytotoxicity in HEK293 cells - 8 hour (AID 1224884). Note: nearly all actives have a fitted effect of over 35% in size. Note: potency is the fitted concentration of half-maximal effect. A digest of the protocol:
as §1

Test [5] is described as follows: qHTS RealTime-Glo MT Cell Viability Assay in HEK293 cells - 24 hour (AID 1224886). Note: nearly all actives have a fitted effect of over 50% in size. Note: potency is the fitted concentration of half-maximal effect. A digest of the protocol: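 Viability tracked continuously by luminescence as live cells reduce a prosubstrate for NanoLuc; HEK293 cells preincubated 5 h, compound-treated at 37 C, and read at 0, 8, 16, 24, 32 and 40 h.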
(In qHTS, concentration-response curves come from the screen itself.)

The nature of test [6]: qHTS RealTime-Glo MT Cell Viability Assay in HEK293 cells - 8 hour (AID 1224887). Note: nearly all actives have a fitted effect of over 50% in size. Note: potency is the fitted concentration of half-maximal effect. A digest of the protocol: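 HEK293 cells mixed with RealTime-Glo reagents (NanoLuc plus cell-permeant prosubstrate) at 600 cells/well, preincubated 5 h at 37 C/5% CO2, then given 23 nL compound in DMSO. Nonlytic luminescence from viable cells was read at 0, 8, 16, 24, 32 and 40 h.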
Test [7] in a line: A CellTox Green Cytotoxicity Assay to monitor cytotoxicity in HEK293 cells - 16 hour (AID 1224888). Note: nearly all actives have a fitted effect of over 35% in size. Note: potency is the fitted concentration of half-maximal effect. A digest of the protocol: as §1
Test [8] is described as follows: qHTS RealTime-Glo MT Cell Viability Assay in HepG2 cells - 0 hour (AID 1224889). Note: nearly all actives have a fitted effect of over 50% in size. Note: potency is the fitted concentration of half-maximal effect. A digest of the protocol:
(§3)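 Viability was tracked continuously by NanoLuc luminescence from prosubstrate reduced by living HepG2 cells, at successive time points over 40 h of compound exposure. Cells with reagent were preincubated 5 h at 37 °C before compound addition.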

Test [9] in a line: A CellTox Green Cytotoxicity Assay to monitor cytotoxicity in HepG2 cells - 8 hour (AID 1224890). Note: nearly all actives have a fitted effect of over 45% in size. Note: potency is the fitted concentration of half-maximal effect. A digest of the protocol:
as §2

The nature of test [10]: qHTS RealTime-Glo MT Cell Viability Assay in HepG2 cells - 16 hour (AID 1224885). Note: nearly all actives have a fitted effect of over 50% in size. A digest of the protocol:
as §3

As to `COc1cc(C=O)cc2c1[C@H](COC(N)=O)[C@]1(OC(C)=O)ON2C[C@H]2[C@@H]1N2C(C)=O`, the Potency entry in test [1], in test [2], in test [4], in test [6], in test [7] and in test [8] was “inactive” each time. Besides, the Potency result in test [9] is “inactive”. Moreover, the Potency is 0.0977 µM (active) in [3] and 0.245 µM (active) in test [5].

`O=C(Nc1ccc2[nH]ccc2c1)c1cc2cc(F)ccc2n1Cc1cccc(F)c1`: the Potency result in test [1], in test [2], in test [3], in [4], in test [5] and in [6] was “inactive” each time. Besides, the Potency entry in [7], in test [8] and in test [9] was “inactive” in each case.

With `CCCOCC(=Nc1ccc(Cl)cc1C(F)(F)F)n1ccnc1`, the Potency in [1] was 48.9 µM (active); in test [3] it was 43.6 µM (active); in [4] it was 54.9 µM (active); in [5] it was 43.6 µM (active); in [6], 43.6 µM (active); in [7], 54.9 µM (active). The Potency entry in [2] and in [8] was “inactive” throughout.

As for `COS(=O)(=O)c1ccc(C)cc1`, the Potency result in [1], in test [2], in test [3], in test [4], in test [10] and in test [6] was “inactive” throughout. Further, the Potency entry in test [8] and in test [9] was “inactive” each time.

Turning to `O=c1[nH]c2ccccc2n1CCCN1CCC(n2c(=O)[nH]c3cc(Cl)ccc32)CC1`, the Potency entry in test [1], in test [2], in [4], in test [10], in [7] and in [8] was “inactive” in each case. For the same compound, the Potency result in test [9] was “inactive”. Further, the Potency in test [3] was 21.3 µM (active); in [6], 9.52 µM (active).

As to `CC1(C)[C@H](C(=O)O[C@H](C#N)c2cccc(Oc3ccccc3)c2)[C@@H]1/C=C(\Cl)C(F)(F)F`, the Potency result in test [1], in test [2], in [3], in test [4], in test [10] and in test [7] was “inactive” throughout. In addition, the Potency result in [8] and in test [9] was “inactive” throughout.

Turning to `Clc1ccc(C(c2ccccc2Cl)C(Cl)(Cl)Cl)cc1` (stereo not given), the Potency in test [1] is 55.3 µM (active) and inactive; in [6], 49.3 µM (active) and inactive. The Potency entry in test [2], in test [3], in test [4], in [10], in [7] and in [8] was “inactive” in each case. Further, the Potency entry in [9] was “inactive”.

On to `O=C/C(Cl)=C(/Cl)C(=O)O`, for which the Potency entry in test [1], in test [2], in test [4], in test [10], in test [6] and in test [8] was “inactive” throughout. Further, the Potency result in [9] was “inactive”. The Potency in [3] is 54.9 µM (active).

In the case of `c1ccc2cc3c(cc2c1)-c1cccc2cccc-3c12`, the Potency result in test [1], in test [2], in [3], in [4], in test [10] and in test [6] was “inactive” each time. The Potency entry in [7], in test [8] and in [9] was “inactive” in each case.

Take `CC(C)CC(C)(c1ccc(O)cc1)c1ccc(O)cc1`: the Potency was 49.1 µM (active) in test [1]; 43.8 µM (active) in [3]; 24.6 µM (active) and inactive in test [4]; 43.8 µM (active) in test [5]; 43.8 µM (active) and inactive in test [6]; “inactive and 49 µM (active)” in test [9]. Also, the Potency result in test [2] and in test [8] was “inactive” throughout.

On to `CN(C)[C@@H]1C(=O)C(C(N)=O)=C(O)[C@@]2(O)C(=O)C3=C(O)c4c(O)ccc(Cl)c4[C@@](C)(O)[C@H]3C[C@@H]12`, for which the Potency entry in test [1], in test [2], in test [3], in test [4], in test [10] and in test [6] was “inactive” each time. Moreover, the Potency entry in [7], in test [8] and in test [9] was “inactive” in each case.

`CCOC(=O)C1(c2ccccc2)CCN(CCC(C#N)(c2ccccc2)c2ccccc2)CC1`: the Potency entry in test [1], in [2], in [3], in test [4], in [5] and in [6] was “inactive” in each case. The Potency result in [7], in test [8] and in [9] was “inactive” in each case.

With `CC1(C)C(/C=C(\Cl)C(F)(F)F)C1C(=O)OC(C#N)c1cccc(Oc2ccccc2)c1` (stereo not given), the Potency entry in [1], in [2], in test [3], in [4], in [10] and in [8] was “inactive” each time. In addition, the Potency result in [9] is “inactive”.

Consider `O=C(Cl)c1ccc(Cl)cc1`, for which the Potency result in test [1], in [2], in test [3], in test [4], in test [10] and in [7] was “inactive” each time. For the same compound, the Potency result in test [9] is “inactive”.

Consider `Cc1c(Cl)c(=O)oc2cc(OP(=O)(OCCCl)OCCCl)ccc12`, for which the Potency result in test [1], in test [2], in [3], in [4], in test [10] and in test [7] was “inactive” in each case. The Potency entry in [8] and in test [9] was “inactive” each time.

Turning to `C=CC(=O)OCCCCOC(=O)C=C`, the figures for the Potency in test [1], in [3] and in test [5] were 43.6 µM (active), 43.6 µM (active) and 34.7 µM (active), respectively. Further, the Potency entry in test [2], in test [4], in test [6], in [7], in test [8] and in [9] was “inactive” each time.

As for `O=c1c(C2CC(c3ccc(-c4ccc(Br)cc4)cc3)Cc3ccccc32)c(O)sc2ccccc12` (stereo not given), the Potency result in test [1], in test [2], in test [3], in test [4], in test [5] and in test [6] was “inactive” each time. Further, the Potency entry in test [9] was “inactive”. The Potency in [8] was 6.74 µM (active).

Turning to `O=[N+]([O-])c1ccc(Oc2ccc(C(F)(F)F)cc2[N+](=O)[O-])cc1`, the Potency entry in test [1], in [2], in [3], in test [4], in test [8] and in test [9] was “inactive” each time. The Potency in test [5] is 15.5 µM (active); in test [6] it was 19.5 µM (active).
